Experimental data as given in the supplement of paper PMC10849652.
Of roughly 7,900 targets only a part is listed; those with a hit were picked by preference. About 0.6% of all pairs of compound and target were hits.

What was measured:
Assay in all cases: log2 fold change, soluble protein after heating vs DMSO (PISA); higher = thermal stabilisation; K562 cells, 10 uM, 30 min; active = over 0.2 and 3.5 SD of the protein, either way, in both replicates (recomputed)
[1] = compound: CC1=C(C=C(C=C1)NC(=O)C2=CC(=CC=C2)C(C)(C)C#N)NC3=CC4=C(C=C3)N=CN(C4=O)C
Procedure, shortened: (§1)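 K562 cells (2×10^6 cells/mL) were treated with 10 μM compound for 30 min, and aliquots were heated for 3 min over 48°C-58°C. Pooled aliquots were extracted in PBS with 0.5% NP-40 at 4°C, and the supernatant after 21,000xg for 90 min was measured by TMTpro 16plex LC-MS/MS with channel sums equalised. Reported thermal stability, relative to control samples and from duplicates, is a log2 fold change.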

[2] = compound: CC1=C(C=C(C=C1)NC(=O)C2=CC(=CC=C2)N(C)C)NC(=O)C3=CC=C(C=C3)O
Procedure, shortened: as §1

[3] = compound: CC1=CC=C(C=C1)SC2=C3C=C(SC3=CN=C2)C(=O)N
Procedure, shortened: as §1

[4] = compound: CC1=NC(=CC=C1)C2=C(N=C(N2)C(C)(C)C)C3=CC4=NC=CN=C4C=C3
Procedure, shortened: as §1

Nexturastat A = compound: CCCCN(Cc1ccc(C(=O)NO)cc1)C(=O)Nc1ccccc1 [Nexturastat A]
Procedure, shortened: as §1

vemurafenib = compound: CCCS(=O)(=O)Nc1ccc(F)c(C(=O)c2c[nH]c3ncc(-c4ccc(Cl)cc4)cc23)c1F [vemurafenib]
Procedure, shortened: as §1

[5] = compound: CCCS(=O)(=O)Nc1ccc(F)c(C(=O)c2c[nH]c3ncc(Cl)cc23)c1F
Procedure, shortened: as §1

[6] = compound: CCCc1cc(C)[nH]c(=O)c1CNC(=O)c1cc(-c2ccnc(N3CCN(C)CC3)c2)cc2c1cnn2C(C)C
Procedure, shortened: as §1

givinostat = compound: CCN(CC)Cc1ccc2cc(COC(=O)Nc3ccc(C(=O)NO)cc3)ccc2c1 [givinostat]
Procedure, shortened: as §1

barasertib = compound: CCN(CCCOc1ccc2c(Nc3cc(CC(=O)Nc4cccc(F)c4)[nH]n3)ncnc2c1)CCOP(=O)(O)O [barasertib]
Procedure, shortened: as §1

Measured: log2 fold change

PRKAR2A (UniProt P13861)
inactive: [1] 0.141 | [2] 0.001 | [3] 0.011 | [4] -0.033 | Nexturastat A 0.008 | vemurafenib -0.021 | [5] -0.021 | [6] 0.019 | givinostat 0.024 | barasertib -0.001

PIKFYVE (UniProt Q9Y2I7)
inactive: [1] -0.012 | [2] -0.02 | [3] 0.005 | [4] 0.006 | Nexturastat A 0.004 | vemurafenib 0.091 | [5] 0.109 | [6] -0.001 | givinostat 0.054 | barasertib 0.013

PDLIM7 (UniProt Q9NR12)
UniProt Q9NR12, sequence (Q9NR12 whole entry, looked up): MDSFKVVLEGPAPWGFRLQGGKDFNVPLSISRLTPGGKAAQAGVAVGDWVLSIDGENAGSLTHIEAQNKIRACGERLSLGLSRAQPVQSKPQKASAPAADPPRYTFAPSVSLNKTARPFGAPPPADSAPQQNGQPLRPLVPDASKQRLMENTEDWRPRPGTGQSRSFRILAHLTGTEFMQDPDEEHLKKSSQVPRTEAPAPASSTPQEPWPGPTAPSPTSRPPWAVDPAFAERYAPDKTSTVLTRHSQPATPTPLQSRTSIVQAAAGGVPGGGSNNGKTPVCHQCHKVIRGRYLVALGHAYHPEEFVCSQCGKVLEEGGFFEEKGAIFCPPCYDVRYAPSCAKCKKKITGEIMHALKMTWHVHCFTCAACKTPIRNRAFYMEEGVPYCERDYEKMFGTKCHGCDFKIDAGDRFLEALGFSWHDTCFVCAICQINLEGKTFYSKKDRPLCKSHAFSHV
inactive: [1] 0.02 | [2] -0.029 | [3] -0.002 | [4] 0.046 | Nexturastat A -0.016 | vemurafenib 0.026 | [5] 0.032 | [6] 0.001 | givinostat 0.05 | barasertib 0.032

POLD1 (UniProt P28340)
UniProt P28340, sequence (P28340 whole entry, looked up): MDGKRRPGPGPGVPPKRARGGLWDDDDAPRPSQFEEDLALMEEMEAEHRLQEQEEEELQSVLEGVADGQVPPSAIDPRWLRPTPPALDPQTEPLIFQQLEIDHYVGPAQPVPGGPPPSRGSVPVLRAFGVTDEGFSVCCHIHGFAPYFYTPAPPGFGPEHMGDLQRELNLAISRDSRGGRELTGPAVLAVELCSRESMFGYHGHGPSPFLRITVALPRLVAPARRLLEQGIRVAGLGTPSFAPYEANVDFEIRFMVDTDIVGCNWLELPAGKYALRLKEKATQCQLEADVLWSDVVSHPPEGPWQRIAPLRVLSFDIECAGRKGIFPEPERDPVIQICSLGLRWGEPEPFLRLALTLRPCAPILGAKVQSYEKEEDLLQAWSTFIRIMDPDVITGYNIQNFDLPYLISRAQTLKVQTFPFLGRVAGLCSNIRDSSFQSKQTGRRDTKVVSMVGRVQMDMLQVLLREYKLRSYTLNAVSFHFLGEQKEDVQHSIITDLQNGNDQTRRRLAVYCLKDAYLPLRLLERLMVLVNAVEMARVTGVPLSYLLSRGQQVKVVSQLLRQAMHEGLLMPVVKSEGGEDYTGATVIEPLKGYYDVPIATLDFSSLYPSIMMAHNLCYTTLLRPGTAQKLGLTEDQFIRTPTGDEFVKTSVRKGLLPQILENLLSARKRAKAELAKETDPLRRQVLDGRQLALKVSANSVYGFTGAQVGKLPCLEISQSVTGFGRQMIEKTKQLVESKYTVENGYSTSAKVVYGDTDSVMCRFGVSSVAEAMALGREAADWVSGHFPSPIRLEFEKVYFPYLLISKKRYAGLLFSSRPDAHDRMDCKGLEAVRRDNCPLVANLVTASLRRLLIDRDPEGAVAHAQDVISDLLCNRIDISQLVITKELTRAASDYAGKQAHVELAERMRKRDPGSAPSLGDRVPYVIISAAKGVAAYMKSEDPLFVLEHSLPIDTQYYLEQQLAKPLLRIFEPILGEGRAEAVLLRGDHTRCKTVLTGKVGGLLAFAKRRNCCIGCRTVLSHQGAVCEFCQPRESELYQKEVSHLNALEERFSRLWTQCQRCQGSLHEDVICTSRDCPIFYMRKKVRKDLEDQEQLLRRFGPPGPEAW
inactive: [1] -0.083 | [2] -0.028 | [3] 0.018 | [4] 0.022 | Nexturastat A 0.02 | vemurafenib 0.033 | [5] 0.071 | [6] 0.006 | givinostat 0.021 | barasertib 0.005

QRSL1 (UniProt Q9H0R6)
UniProt Q9H0R6, sequence (Q9H0R6 whole entry, looked up): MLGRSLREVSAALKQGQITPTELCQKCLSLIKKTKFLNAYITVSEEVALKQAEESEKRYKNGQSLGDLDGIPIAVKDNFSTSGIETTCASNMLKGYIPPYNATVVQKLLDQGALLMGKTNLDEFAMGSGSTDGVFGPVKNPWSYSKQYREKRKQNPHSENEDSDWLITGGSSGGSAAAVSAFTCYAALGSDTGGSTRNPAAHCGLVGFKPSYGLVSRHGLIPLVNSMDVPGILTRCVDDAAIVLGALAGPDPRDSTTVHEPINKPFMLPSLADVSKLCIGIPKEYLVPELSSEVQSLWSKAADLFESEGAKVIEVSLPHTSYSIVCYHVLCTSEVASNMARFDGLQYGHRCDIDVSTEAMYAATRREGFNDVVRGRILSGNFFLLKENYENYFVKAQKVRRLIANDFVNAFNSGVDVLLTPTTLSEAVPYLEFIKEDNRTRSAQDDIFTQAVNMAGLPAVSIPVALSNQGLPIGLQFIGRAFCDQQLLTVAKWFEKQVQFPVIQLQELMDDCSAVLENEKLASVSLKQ
inactive: [1] -0.001 | [2] -0.079 | [3] 0.018 | [4] 0.041 | Nexturastat A -0.09 | vemurafenib 0.086 | [5] 0.061 | [6] 0.093 | givinostat 0.033 | barasertib 0.044

PPP6R1 (UniProt Q9UPN7)
UniProt Q9UPN7, sequence (Q9UPN7 whole entry, looked up): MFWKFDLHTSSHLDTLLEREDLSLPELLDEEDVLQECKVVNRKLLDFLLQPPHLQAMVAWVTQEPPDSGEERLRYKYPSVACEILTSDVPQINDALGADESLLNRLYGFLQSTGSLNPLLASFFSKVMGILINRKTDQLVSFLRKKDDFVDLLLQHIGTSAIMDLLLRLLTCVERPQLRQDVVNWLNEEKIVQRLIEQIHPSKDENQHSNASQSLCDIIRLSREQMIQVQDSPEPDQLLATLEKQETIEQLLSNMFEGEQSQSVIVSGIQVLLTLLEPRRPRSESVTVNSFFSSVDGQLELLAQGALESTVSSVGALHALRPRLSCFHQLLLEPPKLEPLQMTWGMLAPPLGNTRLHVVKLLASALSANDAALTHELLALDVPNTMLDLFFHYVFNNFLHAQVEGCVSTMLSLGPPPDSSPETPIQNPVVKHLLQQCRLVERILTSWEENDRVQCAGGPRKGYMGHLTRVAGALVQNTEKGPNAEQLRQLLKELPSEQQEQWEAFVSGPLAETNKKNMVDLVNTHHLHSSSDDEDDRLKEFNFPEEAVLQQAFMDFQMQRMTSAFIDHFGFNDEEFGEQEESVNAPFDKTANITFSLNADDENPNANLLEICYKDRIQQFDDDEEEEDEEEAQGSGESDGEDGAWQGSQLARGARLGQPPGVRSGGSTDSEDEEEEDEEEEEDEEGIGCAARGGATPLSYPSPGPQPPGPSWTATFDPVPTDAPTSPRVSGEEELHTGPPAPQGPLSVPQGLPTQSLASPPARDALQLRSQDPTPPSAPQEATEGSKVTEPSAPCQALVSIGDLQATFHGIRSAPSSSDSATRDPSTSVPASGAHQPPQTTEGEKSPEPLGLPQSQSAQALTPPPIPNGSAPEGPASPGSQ
inactive: [1] 0.014 | [2] 0.023 | [3] 0.022 | [4] 0.036 | Nexturastat A -0.1 | vemurafenib 0.08 | [5] 0.018 | [6] -0.001 | givinostat -0.018 | barasertib -0.025

PTTG1 (UniProt O95997)
UniProt O95997, sequence (O95997 whole entry, looked up): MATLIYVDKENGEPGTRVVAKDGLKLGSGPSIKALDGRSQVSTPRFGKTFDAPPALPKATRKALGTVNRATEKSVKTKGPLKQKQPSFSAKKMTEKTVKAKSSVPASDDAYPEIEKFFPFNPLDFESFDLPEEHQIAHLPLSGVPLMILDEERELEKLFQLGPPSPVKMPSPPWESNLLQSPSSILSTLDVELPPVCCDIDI
inactive: [1] 0.007 | [2] -0.353 | [3] 0.02 | [4] -0.077 | Nexturastat A 0.098 | vemurafenib -0.081 | [5] -0.045 | [6] -0.021 | givinostat 0.068 | barasertib 0.023

PRPF38A (UniProt Q8NAV1)
UniProt Q8NAV1, sequence (Q8NAV1 whole entry, looked up): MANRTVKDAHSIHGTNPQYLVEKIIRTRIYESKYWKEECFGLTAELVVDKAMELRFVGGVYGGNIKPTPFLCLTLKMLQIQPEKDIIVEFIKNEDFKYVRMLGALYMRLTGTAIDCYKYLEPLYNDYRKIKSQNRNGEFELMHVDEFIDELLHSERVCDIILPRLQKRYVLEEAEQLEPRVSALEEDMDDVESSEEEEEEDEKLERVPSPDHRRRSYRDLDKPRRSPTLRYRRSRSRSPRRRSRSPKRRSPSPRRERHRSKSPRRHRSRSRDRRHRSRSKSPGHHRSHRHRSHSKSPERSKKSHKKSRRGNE
inactive: [1] 0.005 | [2] -0.023 | [3] -0.058 | [4] 0.017 | Nexturastat A 0.019 | vemurafenib -0.118 | [5] -0.089 | [6] 0.065 | givinostat 0.005 | barasertib -0.024

PUM1 isoform 3 (UniProt Q14671)
inactive: [1] -0.011 | [2] 0.01 | [3] 0.011 | [4] 0.042 | Nexturastat A 0.06 | vemurafenib 0.02 | [5] 0.05 | [6] 0.002 | givinostat -0.03 | barasertib 0.011

POLR2A (UniProt P24928)
inactive: [1] -0.009 | [2] -0.049 | [3] 0.064 | [4] 0.018 | Nexturastat A 0.001 | vemurafenib 0.002 | [5] 0.071 | [6] -0.023 | givinostat -0.024 | barasertib 0.024

PHF5A (UniProt Q7RTV0)
UniProt Q7RTV0, sequence (Q7RTV0 whole entry, looked up): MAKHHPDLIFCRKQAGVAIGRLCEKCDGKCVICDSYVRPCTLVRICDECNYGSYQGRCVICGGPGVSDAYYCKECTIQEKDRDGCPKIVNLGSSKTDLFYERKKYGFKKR
inactive: [1] -0.019 | [2] -0.046 | [3] -0.023 | [4] -0.012 | Nexturastat A -0.017 | vemurafenib -0.075 | [5] -0.064 | [6] 0.021 | givinostat -0.075 | barasertib -0.032

PRKAR1B (UniProt P31321)
inactive: [1] 0.102 | [2] -0.019 | [3] 0.004 | [4] -0.057 | Nexturastat A 0.015 | vemurafenib 0.04 | [5] -0.038 | [6] 0.133 | givinostat -0.036 | barasertib -0.12

PRUNE1 (UniProt Q86TP1)
UniProt Q86TP1, sequence (Q86TP1 whole entry, looked up): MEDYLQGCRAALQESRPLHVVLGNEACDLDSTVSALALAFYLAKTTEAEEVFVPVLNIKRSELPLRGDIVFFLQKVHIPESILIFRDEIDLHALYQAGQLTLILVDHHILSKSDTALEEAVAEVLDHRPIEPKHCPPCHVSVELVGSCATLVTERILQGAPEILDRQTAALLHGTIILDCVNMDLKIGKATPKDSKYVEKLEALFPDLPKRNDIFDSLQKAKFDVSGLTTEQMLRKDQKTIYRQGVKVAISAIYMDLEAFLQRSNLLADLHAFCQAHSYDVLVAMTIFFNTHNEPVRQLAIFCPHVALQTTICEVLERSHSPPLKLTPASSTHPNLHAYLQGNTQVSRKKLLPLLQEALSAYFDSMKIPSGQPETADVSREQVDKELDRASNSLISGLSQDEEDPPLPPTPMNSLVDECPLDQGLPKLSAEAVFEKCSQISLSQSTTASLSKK
inactive: [1] 0.056 | [2] -0.014 | [3] -0.005 | [4] -0.028 | Nexturastat A 0.161 | vemurafenib 0.129 | [5] 0.036 | [6] 0.022 | givinostat 0.056 | barasertib 0.105

PNPLA2 (UniProt Q96AD5)
UniProt Q96AD5, sequence (Q96AD5 whole entry, looked up): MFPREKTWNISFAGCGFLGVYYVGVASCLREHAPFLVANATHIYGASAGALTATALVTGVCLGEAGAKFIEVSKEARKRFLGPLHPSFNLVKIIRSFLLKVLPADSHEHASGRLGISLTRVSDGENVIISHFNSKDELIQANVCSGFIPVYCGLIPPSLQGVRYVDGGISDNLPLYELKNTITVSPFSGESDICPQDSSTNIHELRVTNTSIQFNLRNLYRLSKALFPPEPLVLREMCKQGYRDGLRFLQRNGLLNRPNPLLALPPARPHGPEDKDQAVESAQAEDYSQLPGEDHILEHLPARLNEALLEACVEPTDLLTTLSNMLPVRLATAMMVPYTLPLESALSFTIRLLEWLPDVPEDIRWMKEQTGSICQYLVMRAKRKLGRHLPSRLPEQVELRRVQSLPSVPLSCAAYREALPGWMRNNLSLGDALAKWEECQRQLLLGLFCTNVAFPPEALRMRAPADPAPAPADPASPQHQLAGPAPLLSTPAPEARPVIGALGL
inactive: [1] 0.009 | [2] -0.017 | [3] -0.003 | [4] 0.008 | Nexturastat A -0.021 | vemurafenib -0.017 | [5] 0.053 | [6] 0.026 | givinostat 0.036 | barasertib -0.092

PRMT8 (UniProt Q9NR22)
UniProt Q9NR22, sequence (Q9NR22 whole entry, looked up): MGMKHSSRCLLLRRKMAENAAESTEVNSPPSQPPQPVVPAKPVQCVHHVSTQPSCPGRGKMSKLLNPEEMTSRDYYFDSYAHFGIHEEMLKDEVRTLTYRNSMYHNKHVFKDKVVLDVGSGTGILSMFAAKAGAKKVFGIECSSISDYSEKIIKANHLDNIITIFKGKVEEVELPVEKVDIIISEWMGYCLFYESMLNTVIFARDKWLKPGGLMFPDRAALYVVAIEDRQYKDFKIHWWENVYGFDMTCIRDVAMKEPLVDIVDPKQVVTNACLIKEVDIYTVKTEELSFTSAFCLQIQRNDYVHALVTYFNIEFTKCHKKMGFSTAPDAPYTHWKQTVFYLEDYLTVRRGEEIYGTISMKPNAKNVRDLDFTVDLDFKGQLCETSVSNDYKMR
inactive: [1] 0.285 | [2] -0.033 | [3] 0.097 | [4] 0.016 | Nexturastat A -0.125 | vemurafenib 0.028 | [5] 0.156 | [6] -0.009 | givinostat -0.043 | barasertib 0.031
